Data reported in PubChem BioAssay (Tox21).
Several values for one entry are separate records, joined by “and”; a condition that tells them apart may be missing. Equal entries are not always repeated. Results filed as inconclusive are left out. A call without a number means that no potency is given here. More than one record can exist for a structure, and the calls need not agree. Activity calls are given as the source filed them. Unless noted, the call rests on the fitted dose curve.

Tests used:
[1] = Nuclear factor erythroid 2-related factor 2/antioxidant responsive element (Nrf2/ARE) small molecule agonists: luciferase reporter gene qHTS assay in human keratinocytes (AID 1919969); further: nearly all actives have a fitted effect of over 35% in size; further: potency means the concentration at half of the fitted maximal effect
[2] = molecular target: Gonadotropin-releasing hormone receptor (Homo sapiens) (UniProt P30968); experiment: Human gonadotropin-releasing hormone receptor (GnRHR) small molecule agonists, calcium flux assay in GnRHR-HEK293 cells (AID 1920063); further: nearly all actives have a fitted effect of over 35% in size
Procedure, shortened: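 Calcium-dye fluorescence, Ex/Em=480/540, recorded every 1 sec over 3 min after compound addition to GnRHR-HEK293 cells. Cells had been seeded 18 hours earlier and dye-loaded for 1 hour at 37 C. Fifteen concentrations, triplicates.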

[3] = molecular target: KiSS-1 receptor (Homo sapiens) (UniProt Q969F8); experiment: Human kisspeptin (KISS1R) small molecule agonists, calcium flux assay in KISS1R-HEK293 cells (AID 1920064; active means well fitted activation curve with a large enough effect in the repeat runs)
Procedure, shortened: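 Calcium flux read-out: kinetic fluorescence at Ex/Em=480/540, 1 s intervals over 3 min, after pin-tool compound addition to dye-loaded KISS1R-HEK293 cells. Fifteen concentrations, triplicates.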

[4] = G protein-coupled receptor (GPCR) small molecule agonists, calcium flux assay: HEK293 wild type cell line counter screen (AID 1920065)
Procedure, shortened: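 Agonist mode; 18 h seeding at 37 C, 1 h dye load at 37 C; compounds pinned from DMSO, ATP as positive control; kinetic fluorescence 480/540 nm, 3 min, 1 s reads; 15 concentrations, triplicate.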

[5] = p53 small molecule agonists, cell-based qHTS assay with human liver microsomes (AID 1963577);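 further: p53 response element beta-lactamase reporter cells with liver microsomes plus NADPH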
Procedure, shortened: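 Reporter activation was measured by LiveBLAzer fluorescence intensity in p53RE-bla cells, which had been exposed to compounds for 16 h at 37 C alongside 0.5 mg/mL human liver microsomes and 0.5 mg/mL NADPH (final concentrations).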

[6] = p53 small molecule agonists, cell-based qHTS assay with rat liver microsomes (AID 1963578)
Procedure, shortened: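 Compound in DMSO added to p53RE-bla cells 5 h post-plating; rat microsomes/NADPH 0.5 mg/mL final; 16 h, 37 C; LiveBLAzer 2 h RT.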

[7] = p53 small molecule agonists, cell-based qHTS assay with rat liver microsomes: qHTS cell viability counter screen (AID 1963580); further: nearly all actives have a fitted effect of over 45% in size
Procedure, shortened: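 Luminescent ATP readout (CellTiter-Glo, 30 min at room temperature) reports viability of p53RE-bla HCT-116 cells after 16 h at 37 C with test compounds under metabolic activation by rat liver microsomes and NADPH at 0.5 mg/mL final each.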

[8] = molecular target: 5-hydroxytryptamine receptor 2A (Homo sapiens) (UniProt P28223); experiment: 5-hydroxytryptamine receptor 2A (HTR2A) small molecule antagonists, cell-based qHTS assay (AID 1963586); further: nearly all actives have a fitted effect of over 45% in size; further: potency means the concentration at half of the fitted maximal effect
Procedure, shortened: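 CHO cells stably expressing human HTR2A were plated for 18 h at 37 C, then loaded with calcium dye for 1 h. Compounds were preincubated 5 min at room temperature before DOI (4 nM solution) was added. Kinetic fluorescence was read for 3 min.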

[9] = molecular target: Muscarinic acetylcholine receptor M1 (Homo sapiens) (UniProt P11229); experiment: Cholinergic receptor muscarinic 1 (CHRM1) small molecule agonists, cell-based qHTS assay (AID 1963589); further: nearly all actives have a fitted effect of over 35% in size
Procedure, shortened: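 Calcium flux read-out: kinetic fluorescence at 1 sec intervals after pin-tool compound addition to dye-loaded CHRM1-CHO cells (human M1). Agonist mode; 15 concentrations tested in triplicate independent runs.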

[10] = cAMP Responsive Elements (CRE) small molecule antagonists, cell-based qHTS assay (AID 1963591; active means well fitted inhibition curve with a large enough effect in the signal ratio in the repeat runs, not every such curve was filed as active; the % refers to the signal ratio; further: potency means the concentration at half of the fitted maximal effect)
Procedure, shortened: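 HEK293T CRE-bla; 18 h preincubation; compound pin-transfer; NKH477 0.25 uM final, 3 h, 37 C; LiveBLAzer FRET substrate 2 h RT.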

[11] = molecular target: Beta-2 adrenergic receptor (Homo sapiens) (UniProt P07550); experiment: Adrenergic beta2 receptor (ADRB2) small molecule antagonists, cell-based qHTS assay (AID 1963592); further: series mostly up to about 92 µM; nearly all actives have a fitted effect of over 50% in size
Procedure, shortened: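 Assay format: CHO-ADRB2 cells, 18-20hr seeding at 37C/5% CO2, then compound plus 1nM isoproterenol agonist mix for 0.5hr RT. Homogeneous time-resolved fluorescence cAMP detection after 1hr, expressed as 665/615 nm ratio.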

[12] = molecular target: D(2) dopamine receptor (Homo sapiens) (UniProt P14416); experiment: Dopamine D2 receptor (DRD2) small molecule agonists, cell-based qHTS assay (AID 1963594); further: nearly all actives have a fitted effect of over 35% in size
Procedure, shortened: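 HEK293 cells stably expressing DRD2 were cultured 24 h at 37 C, then given Ro20-1724 (0.1 mM final) and compounds for 10 min at room temperature. NKH477 (200nM) was then added for 30 min. cAMP was read by HTRF.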

[13] = molecular target: D(2) dopamine receptor (Homo sapiens) (UniProt P14416); experiment: Dopamine D2 receptor (DRD2) small molecule antagonists, cell-based qHTS assay (AID 1963595; active means well fitted inhibition curve with a large enough effect in the signal ratio in the repeat runs, with a control signal flat; the % refers to the signal ratio; further: potency means the concentration at half of the fitted maximal effect)
Procedure, shortened: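 Antagonist mode in DRD2-HEK293 cells: after compound addition with 0.1 mM Ro20-1724, cells received quinpirole (12 nM) and NKH477 (200 nM) for 30 min at room temperature; HTRF cAMP read after 1 h detection.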

[14] = p53 small molecule agonists, cell-based qHTS assay with human liver microsomes: qHTS cell viability counter screen (AID 1963579); further: nearly all actives have a fitted effect of over 45% in size; further: potency means the concentration at half of the fitted maximal effect
Procedure, shortened: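 HLM-supplemented (0.5 mg/mL final) and NADPH-supplemented (0.5 mg/mL final) p53RE-bla cultures, 4,000 cells per well, were dosed with compounds in DMSO for 16 h at 37 C; luminescent ATP detection (CellTiter-Glo, 30 min, room temperature) quantified surviving cells.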

[15] = molecular target: 5-hydroxytryptamine receptor 2A (Homo sapiens) (UniProt P28223); experiment: 5-hydroxytryptamine receptor 2A (HTR2A) small molecule agonists, cell-based qHTS assay (AID 1963587); further: nearly all actives have a fitted effect of over 30% in size; further: potency means the concentration at half of the fitted maximal effect
Procedure, shortened: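 HTR2A-CHO cells, plated 18 h at 37 C/5% CO2, dye-loaded 1 h at 37 C; compounds in DMSO added by pin tool (agonist mode). Intracellular calcium flux read as kinetic fluorescence on FDSS over 2 min at 1 s intervals.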

[16] = molecular target: Beta-2 adrenergic receptor (Homo sapiens) (UniProt P07550); experiment: Adrenergic beta2 receptor (ADRB2) small molecule agonists, cell-based qHTS assay (AID 1963593);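 further: CHO cells stably overexpressing human ADRB2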
Procedure, shortened: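 CHO cells stably over-expressing ADRB2 were plated overnight at 37C, then dosed with compounds plus a stimulation mix containing 100uM IBMX and 25uM Ro-20-1724 for 0.5hr at room temperature. cAMP was measured by HTRF competition, 1hr.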

[17] = p53 small molecule agonists, cell-based qHTS assay: qHTS cell viability counter screen (AID 1963581); further: nearly all actives have a fitted effect of over 45% in size; further: potency means the concentration at half of the fitted maximal effect
Procedure, shortened: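 Cytotoxicity read-out: ATP-based luminescence (CellTiter-Glo, 30 min RT) measured in the same wells as the p53 reporter assay, HCT-116 p53RE-bla cells, 16 h compound exposure at 37 C.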

[18] = p53 small molecule agonists, cell-based qHTS assay (AID 1963582; active means well fitted activation curve with a large enough effect in the signal ratio in the repeat runs, not every such curve was filed as active; the % refers to the signal ratio)
Procedure, shortened: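 Fluorescence intensity read-out of a beta-lactamase reporter under a p53 response element. Cells were exposed to DMSO-dissolved compounds for 16 h at 37 C, then developed with FRET substrate for 2 h at RT.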

[19] = molecular target: Muscarinic acetylcholine receptor M1 (Homo sapiens) (UniProt P11229); experiment: Cholinergic receptor muscarinic 1 (CHRM1) small molecule antagonists, cell-based qHTS assay (AID 1963588); further: nearly all actives have a fitted effect of over 40% in size; further: potency means the concentration at half of the fitted maximal effect
Procedure, shortened: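 Compounds were tested at 15 concentrations in three independent runs. Dye-loaded CHRM1-CHO cells were exposed 5 min at room temperature before stimulation by acetylcholine added at 50nM. Intracellular calcium was read kinetically on FDSS for 3 min.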

[20] = cAMP Responsive Elements (CRE) small molecule agonists, cell-based qHTS assay (AID 1963590)
Procedure, shortened: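 Beta-lactamase reporter readout: LiveBLAzer B/G FRET substrate, 2 h at room temperature, added after 3 h compound treatment of CRE-bla HEK 293T cells at 37 C/5% CO2.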

Sequence of Muscarinic acetylcholine receptor M1 (Homo sapiens) (P11229 whole entry, looked up): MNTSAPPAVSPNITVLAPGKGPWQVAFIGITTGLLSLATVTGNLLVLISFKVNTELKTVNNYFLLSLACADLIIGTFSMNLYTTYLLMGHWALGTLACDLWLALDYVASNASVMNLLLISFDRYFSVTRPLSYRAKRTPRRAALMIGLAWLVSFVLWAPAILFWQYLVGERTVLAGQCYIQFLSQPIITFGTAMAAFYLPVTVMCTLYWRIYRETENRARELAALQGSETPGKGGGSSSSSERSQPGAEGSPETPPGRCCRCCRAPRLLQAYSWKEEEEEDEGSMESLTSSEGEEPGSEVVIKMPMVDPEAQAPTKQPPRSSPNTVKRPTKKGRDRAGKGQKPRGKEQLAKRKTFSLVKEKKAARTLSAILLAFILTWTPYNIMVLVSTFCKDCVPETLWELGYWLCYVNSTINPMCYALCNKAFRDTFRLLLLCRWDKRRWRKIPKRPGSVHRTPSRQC
Sequence of D(2) dopamine receptor (Homo sapiens) (P14416 whole entry, looked up): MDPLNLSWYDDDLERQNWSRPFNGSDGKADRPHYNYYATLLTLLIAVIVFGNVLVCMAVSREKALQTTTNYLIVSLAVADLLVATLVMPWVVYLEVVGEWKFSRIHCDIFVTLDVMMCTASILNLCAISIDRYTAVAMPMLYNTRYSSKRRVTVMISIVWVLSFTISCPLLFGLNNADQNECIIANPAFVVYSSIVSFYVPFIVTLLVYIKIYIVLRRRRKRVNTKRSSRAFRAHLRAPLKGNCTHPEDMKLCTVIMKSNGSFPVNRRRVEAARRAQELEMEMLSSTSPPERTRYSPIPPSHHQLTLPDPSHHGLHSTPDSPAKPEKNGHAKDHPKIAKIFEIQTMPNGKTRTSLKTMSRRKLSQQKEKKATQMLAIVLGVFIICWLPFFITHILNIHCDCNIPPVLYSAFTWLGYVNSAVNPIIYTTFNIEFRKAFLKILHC
Sequence of Beta-2 adrenergic receptor (Homo sapiens) (P07550 whole entry, looked up): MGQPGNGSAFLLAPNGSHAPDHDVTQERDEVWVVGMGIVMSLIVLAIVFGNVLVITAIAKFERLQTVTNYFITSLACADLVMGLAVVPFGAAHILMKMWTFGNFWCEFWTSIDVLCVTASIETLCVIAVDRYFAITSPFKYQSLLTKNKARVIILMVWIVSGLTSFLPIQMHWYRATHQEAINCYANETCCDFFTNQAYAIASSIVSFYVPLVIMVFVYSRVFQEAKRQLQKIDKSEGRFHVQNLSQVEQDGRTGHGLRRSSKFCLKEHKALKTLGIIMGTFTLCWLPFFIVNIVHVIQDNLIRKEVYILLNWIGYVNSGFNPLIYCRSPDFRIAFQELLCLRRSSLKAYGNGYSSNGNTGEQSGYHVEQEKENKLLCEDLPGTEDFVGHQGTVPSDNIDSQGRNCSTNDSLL
Sequence of Gonadotropin-releasing hormone receptor (Homo sapiens) (P30968 whole entry, looked up): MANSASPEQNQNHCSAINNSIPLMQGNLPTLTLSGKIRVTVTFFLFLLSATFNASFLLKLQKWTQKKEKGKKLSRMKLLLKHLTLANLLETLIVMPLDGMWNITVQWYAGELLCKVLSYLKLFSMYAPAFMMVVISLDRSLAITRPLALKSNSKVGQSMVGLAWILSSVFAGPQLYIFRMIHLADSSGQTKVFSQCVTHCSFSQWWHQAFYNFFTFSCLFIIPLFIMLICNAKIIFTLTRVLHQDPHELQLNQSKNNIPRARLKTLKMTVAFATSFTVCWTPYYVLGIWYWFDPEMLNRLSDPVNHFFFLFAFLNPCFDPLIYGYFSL
Sequence of KiSS-1 receptor (Homo sapiens) (Q969F8 whole entry, looked up): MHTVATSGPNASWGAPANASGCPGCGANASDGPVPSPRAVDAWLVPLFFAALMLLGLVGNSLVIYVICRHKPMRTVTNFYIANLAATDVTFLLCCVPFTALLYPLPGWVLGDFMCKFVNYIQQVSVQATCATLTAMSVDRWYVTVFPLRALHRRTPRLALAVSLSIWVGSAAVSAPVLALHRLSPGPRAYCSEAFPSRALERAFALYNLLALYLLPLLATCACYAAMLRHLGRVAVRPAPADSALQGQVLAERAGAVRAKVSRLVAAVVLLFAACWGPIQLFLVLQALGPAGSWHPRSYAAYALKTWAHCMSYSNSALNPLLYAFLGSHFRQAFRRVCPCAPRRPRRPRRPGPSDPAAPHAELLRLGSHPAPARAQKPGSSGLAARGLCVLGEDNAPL
Sequence of 5-hydroxytryptamine receptor 2A (Homo sapiens) (P28223 whole entry, looked up): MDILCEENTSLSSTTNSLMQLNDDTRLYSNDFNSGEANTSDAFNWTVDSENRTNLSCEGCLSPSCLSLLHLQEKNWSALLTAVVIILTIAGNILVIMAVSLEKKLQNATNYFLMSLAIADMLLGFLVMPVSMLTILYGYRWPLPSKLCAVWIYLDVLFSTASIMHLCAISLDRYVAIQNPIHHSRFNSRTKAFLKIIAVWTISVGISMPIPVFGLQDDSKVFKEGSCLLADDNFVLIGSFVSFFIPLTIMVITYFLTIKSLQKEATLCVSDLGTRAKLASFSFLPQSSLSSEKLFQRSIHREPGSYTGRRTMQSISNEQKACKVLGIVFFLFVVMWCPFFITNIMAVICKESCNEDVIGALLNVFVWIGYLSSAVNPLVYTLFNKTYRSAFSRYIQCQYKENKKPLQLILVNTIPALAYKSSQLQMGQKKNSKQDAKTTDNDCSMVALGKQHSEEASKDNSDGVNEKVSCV

SMILES	Potency [1]	Potency [2]	Potency [3]	Potency [4]	Potency [5]	Potency [6]	Potency [7]	Potency [8]	Potency [9]	Potency [10]	Potency [11]	Potency [12]	Potency [13]	Potency [14]	Potency [15]	Potency [16]	Potency [17]	Potency [18]	Potency [19]	Potency [20]
CCCOc1ccc2nc(NC(=O)OC)[nH]c2c1	7.5 µM (active)	inactive	inactive	inactive	inactive	inactive	inactive	inactive	inactive	inactive	inactive	inactive	inactive							
Cc1cccc(Br)c1	24.5 µM (active)	inactive	inactive	inactive	inactive		inactive	inactive			inactive	inactive	inactive	20.6 µM (active)	inactive	inactive				
O=C1CCC/C=C\CCCCCCCCCC1	54.5 µM (active)	inactive	inactive	inactive	inactive	inactive			inactive		inactive	inactive	inactive		inactive	inactive	inactive	inactive	inactive	inactive
CCCCCCCOC(=O)c1ccc(O)cc1	inactive	inactive	inactive	inactive	inactive			inactive	inactive	38.6 µM (active) and 45.2 µM (active)	inactive		inactive	36.4 µM (active)	38.9 µM (active)	inactive		inactive	inactive	
CCC(C)c1cc(C(C)(C)C)c(O)c(C(C)(C)C)c1 (stereo not given)	16.9 µM (active)	inactive	inactive	inactive	inactive		inactive	inactive	inactive	inactive	inactive	inactive		inactive	inactive		inactive	inactive	inactive	inactive
CN(C)[C@@H](CCOc1cccc2ccccc12)c1ccccc1	inactive	inactive	inactive	inactive	inactive	inactive	inactive		inactive		inactive	inactive	inactive		10.7 µM (active)		inactive	inactive		inactive
CN(C)CC/C=C1\c2ccccc2Sc2ccc(Cl)cc21	inactive	inactive	inactive	inactive	inactive			0.0729 µM (active)	inactive	inactive	inactive	inactive	0.531 µM (active)	inactive	inactive		inactive		inactive	
CCN(CC)c1ccc(C(=C2C=CC(=[N+](CC)CC)C=C2)c2cc(S(=O)(=O)O)ccc2S(=O)(=O)[O-])cc1	inactive	inactive	inactive	inactive	inactive	inactive			inactive	inactive					inactive		17.8 µM (active)	inactive	inactive	inactive
CCCCC/C=C\C=C\C(=O)OCC	25.4 µM (active)	inactive	inactive	inactive	inactive		inactive		inactive		inactive	inactive	inactive	inactive		inactive	inactive		inactive	
CN(C)c1ccc(N=Nc2ccccc2C(=O)O)cc1	61.1 µM (active)	inactive	inactive	inactive	inactive	inactive	inactive	inactive	inactive		inactive	inactive	inactive		inactive				inactive	
O=[N+]([O-])c1ccc(Nc2ccc(Nc3ccccc3)c(S(=O)(=O)O)c2)c([N+](=O)[O-])c1	inactive	inactive	inactive	inactive	inactive		inactive	inactive	inactive	inactive	inactive	inactive		inactive	inactive	inactive	inactive	inactive	inactive	inactive
O=C1Cc2cc(CCN3CCN(c4nsc5ccccc45)CC3)c(Cl)cc2N1	inactive	inactive	inactive	inactive	inactive	inactive	inactive		inactive		inactive	inactive							5.16 µM (active)	inactive
COC(=O)Nc1nc2ccc(C(=O)c3cccs3)cc2[nH]1	2.66 µM (active)	inactive	inactive	inactive	inactive	inactive	inactive			inactive	inactive	inactive	inactive							
Cc1c2ccccc2c(C)c2c1ccc1ccccc12	13.5 µM (active) and 9.69 µM (active)	inactive	inactive	inactive	inactive			inactive	inactive		inactive	inactive	inactive	inactive	10.9 µM (active) and inactive		inactive		inactive	
